Experimental data as given in PubChem BioAssay (Tox21).
Where “and” joins values, the source holds several entries; their conditions need not be identical. Identical values can stand only once. Inconclusive results are not listed. Values without a mark were called inactive. Calls of active or inactive are those of the source. The call rests on the fitted dose curve; in most records, active means well fitted inhibition curve with a large enough effect in the repeat runs; inconclusive means weak or mixed curves, or effect the other way; inactive means no such curve, though single readings can be large or run the other way.

molecular target: Nuclear receptor ROR-gamma (Homo sapiens) (UniProt P51449); assay: qHTS assay to identify small molecule antagonists of the retinoid-related orphan receptor gamma (ROR-gamma) signaling pathway (AID 1159521; further: nearly all actives have a fitted effect of over 50% in size; on activity change, negative = inhibition: top concentration of the series differs between compounds); settings: Tet-on RORgamma CHO cells, RORE-luciferase, 16 h; series mostly up to 92.4 µM; activity change, negative = inhibition: at the top concentration
Source text: U.S. Tox21 Program National Center for Advancing Translational Sciences [NCATS] NIH Chemical Genomics Center [NCGC] U.S. Environmental Protection Agency [EPA] National Institutes of Environmental Health Sciences [NIEHS] National Toxicology Program [NTP] U.S. Food and Drug Administration [FDA] Tox21 Assay Overview: Nuclear steroid hormone receptors are involved in many biological processes including inflammatory responses, cell proliferation, and apoptosis. Environmental factors or compounds disrupting these nuclear receptor pathways and gene expression may promote susceptibility to immunotoxicants and autoimmune diseases. One important group of these expression factors are the retinoid-related orphan receptors. To assess compounds that may interfere with the retinoid-related orphan receptor gamma (ROR-gamma) transcription factor, a cell-based luciferase assay was used. The CHO cell-based assay utilizes a TET-inducible ROR expression factor and ROR response element-LUC reporter gene. Reporter gene activity was induced using Doxycycline Hyclate and measured after 16 hr incubation. Tet-on ROR gamma CHO cells were used to screen against the Tox21 10K compound library for ROR gamma antagonists by quantification of decreased reporter gene activity in terms of decreased luminescence.
Tox21 Assay Protocol Summary: Tet-on ROR gamma CHO cells were dispensed at 1,000 cells in 4 uL of culture medium per well into white wall/solid bottom 1536-well plates using a Multidrop Combi (Thermo Scientific, Waltham, MA) dispenser. Following incubation at 37 C and 5% CO2 for 4 hr, 23 nL of compounds dissolved in DMSO, positive controls or DMSO only were transferred by a Pintool station (Kalypsys, San Diego, CA) and after 2 hr incubation at 37 C, one ul of 1 uM (final concentration) of Doxycycline Hyclate was added to all the wells by using a Flying Reagent Dispenser (FRD) (Aurora Discovery, San Diego, CA). After 16 hr incubation at 37 C and 5% CO2, 5 uL of ONE-Glo reagent (Promega Corporation, Madison, WI) was added to each assay plate using FRD. After 30 min incubation at room temperature, luminescence was quantified on a ViewLux plate reader (Perkin Elmer, Waltham, MA).
On the % scale 0 is the no-effect control and ±100 the full control effect; potency means the concentration at half of the fitted maximal effect.

SMILES	Potency	activity change, negative = inhibition
CCOCn1c(-c2ccc(Cl)cc2)c(C#N)c(Br)c1C(F)(F)F	0.686 µM (active)	–
Oc1ccc(I)cc1	–	-23.3%
CCCCCCCCCCCCCN1CC(C)OC(C)C1 (stereo not given)	–	4.36%
CCCSP(=O)(OCC)SCCC	–	14.8%
C=CCC1=C(C)C(OC(=O)C2C(C=C(C)C)C2(C)C)CC1=O (stereo not given)	32.5 µM (active)	–
Oc1ccc2ccc3cccc4ccc1c2c34	–	15.3%
CC(O)C#N (stereo not given)	–	15.1%
CN(C)CCc1c[nH]c2ccc(O)cc12	–	-15.3%
COc1ccc(OC)c(C=O)c1	–	-5.25%
CCN	–	12.7%
O=[N+]([O-])c1c2ccccc2cc2ccccc12	–	66%
O=[N+]([O-])c1cc([N+](=O)[O-])c2ccccc2c1	–	64.6%
CC(C)(C)OO	–	0.144%
CC1(c2ccc(Oc3ccccc3)cc2)OC(=O)N(Nc2ccccc2)C1=O (stereo not given)	6.15 µM (active)	–
Clc1ccc(-c2ccccc2)cc1	–	-11.6%
C1CCC2CCCCC2C1 (stereo not given)	–	-2.4%
COc1ccc(N)cc1N	7.08 µM (active) and 14.7 µM (active)	–
CC(C)N1C(=O)N(c2ccccc2)CSC1=NC(C)(C)C	43.3 µM (active)	–
CC(=O)c1ccc(-c2ccccc2)cc1	–	39.3%
O=c1[nH]c2ccccc2n1C1CCN(CCCC(c2ccc(F)cc2)c2ccc(F)cc2)CC1	19.3 µM (active) and 23.7 µM (active)	–

SMILES	Potency	activity change, negative = inhibition
C[C@@H]1O[C@@H](O[C@@H]2C=C3CC[C@@H]4[C@H](CC[C@]5(C)[C@@H](c6ccc(=O)oc6)CC[C@]45O)[C@@]3(C)CC2)[C@H](O)[C@H](O)[C@H]1O	15 µM (active)	–
CN(C)S(=O)(=O)N(SC(F)(Cl)Cl)c1ccccc1	4.86 µM (active)	–
COc1cccc2c1C(=O)c1c(O)c3c(c(O)c1C2=O)C[C@@](O)(C(=O)CO)CC3OC1CC(N2CCOC(OC)C2)C(O)C(C)O1 (stereo not given in full)	0.298 µM (active)	–
CC(=O)O[C@H]1CC[C@@]2(C)C(=CC[C@@H]3[C@@H]2CC[C@]2(C)C(=O)CC[C@@H]32)C1	48.6 µM (active)	–
Clc1ccc(CSC(Cn2ccnc2)c2ccc(Cl)cc2Cl)cc1 (stereo not given)	29.8 µM (active)	–
CCCCCCCCc1ccc(O)cc1	–	50.3%
Cc1cc(SCc2sc(-c3ccc(C(F)(F)F)c(F)c3)nc2C)ccc1OCC(=O)O	–	-22.4%
C[C@@H](Oc1ccc(Cl)cc1Cl)C(=O)O	–	-16.8%
Nc1ccc(Sc2ccc(N)cc2)cc1	–	43.2%
C[As+](C)(C)CC(=O)[O-]	–	4.09%
N#CC(Cl)Cl	–	43.6%
O=CC(Br)(Br)Br	–	-83.8%
CCOc1cc(C(C)(C)C)ccc1C1COC(c2c(F)cccc2F)=N1 (stereo not given)	33.1 µM (active)	–
[CH3][Hg][Cl]	3.05 µM (active)	–
CC(C)(C)C(O)/C(=C\c1ccc(Cl)cc1Cl)n1cncn1 (stereo not given)	41.6 µM (active)	–
O=c1ssc(Cl)c1Cl	17.2 µM (active)	–
CCCN(CC)CC1COC2(CCC(C(C)(C)C)CC2)O1 (stereo not given)	–	-20.3%
COP(=S)(OC)Oc1cc(Cl)c(Br)cc1Cl	68.6 µM (active)	–
C[C@H]1O[C@@H](O[C@H]2[C@@H](O)C[C@H](O[C@H]3[C@@H](O)C[C@H](O[C@H]4CC[C@@]5(C)[C@H](CC[C@@H]6[C@@H]5CC[C@]5(C)[C@@H](C7=CC(=O)OC7)CC[C@]65O)C4)O[C@@H]3C)O[C@@H]2C)C[C@H](O)[C@@H]1O	5.48 µM (active) and 16.8 µM (active)	–
Cc1cc(C(C)(C)c2cc(C)c(O)c(C)c2)cc(C)c1O	26.4 µM (active)	–
